# The supplement of paper PMC8728848
# About 410 targets per protein were measured; listed, in parts, are those with the strongest signals and a random draw of the rest.
# B1: CLEC5A (Homo sapiens), Q9NY25 (protein)
# chain: MNWHMIISGLIVVVLKVVGMTLFLLYFPQIFNKSNDGFTTTRSYGTVSQIFGSSSPSPNGFITTRSYGTVCPKDWEFYQARCFFLSTSESSWNESRDFCKGKGSTLAIVNTPEKLKFLQDITDAEKYFIGLIYHREEKRWRWINNSVFNGNVTNQNQNFNCATIGLTKTFDAASCDISYRRICEKNAK
# Assays:
# Test in all cases: glycan array binding signal (z-score within array); higher = stronger binding
# Details in all cases: glycan notation: IUPAC condensed, linker removed
# [1] = biological target: 4d8dNeu5Ac(a2-3)Gal(b1-4)Glc
# Procedure, shortened: (§1)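 Arrays were curated from the Consortium for Functional Glycomics database, 3228 in total, and kept only where the protein sequence was available. Binding is expressed as a within-array Z-score. This score was averaged across arrays of the same protein sequence at different concentrations or buffers and across linkers, and negative values can be read as non-binding.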
# [2] = biological target: 4dNeu5Ac(a2-3)Gal(b1-4)Glc
# Procedure, shortened: as §1
# [3] = biological target: Fuc(a1-2)Gal(b1-3)GlcNAc(b1-2)Man(a1-3)[Fuc(a1-2)Gal(b1-3)GlcNAc(b1-2)Man(a1-6)]Man(b1-4)GlcNAc(b1-4)GlcNAc
# Procedure, shortened: as §1
# [4] = biological target: Fuc(a1-2)Gal(b1-3)[Fuc(a1-4)]GlcNAc(b1-2)Man(a1-3)[Fuc(a1-2)Gal(b1-3)[Fuc(a1-4)]GlcNAc(b1-2)Man(a1-3)]Man(b1-4)GlcNAc(b1-4)GlcNAc
# Procedure, shortened: as §1
# [5] = biological target: Fuc(a1-2)[Gal(a1-3)]Gal(b1-3)GlcNAc
# Procedure, shortened: as §1
# [6] = biological target: Fuc(a1-2)[Gal(a1-3)]Gal(b1-4)GlcNAc(b1-3)[Fuc(a1-2)[Gal(a1-3)]Gal(b1-4)GlcNAc(b1-6)]GalNAc
# Procedure, shortened: as §1
# [7] = biological target: Fuc(a1-2)[GalNAc(a1-3)]Gal(b1-4)GlcNAc(b1-2)Man(a1-3)[Fuc(a1-2)[GalNAc(a1-3)]Gal(b1-4)GlcNAc(b1-2)Man(a1-6)]Man(b1-4)GlcNAc(b1-4)[Fuc(a1-6)]GlcNAc
# Procedure, shortened: as §1
# [8] = biological target: Fuc(a1-2)[GalNAc(a1-3)]Gal(b1-4)GlcNAc(b1-3)Gal(b1-4)GlcNAc
# Procedure, shortened: as §1
# [9] = biological target: Fuc(a1-2)[GalNAc(a1-3)]Gal(b1-4)[Fuc(a1-3)]GlcNAc(b1-3)GalNAc
# Procedure, shortened: as §1
# [10] = biological target: Fuc(a1-3)[Gal(b1-4)]GlcNAc(b1-3)[Fuc(a1-2)]Gal(b1-4)Glc
# Procedure, shortened: as §1
# Fuc(a1-4)GlcNAc = biological target: Fuc(a1-4)GlcNAc
# Procedure, shortened: as §1
# [11] = biological target: Gal(b1-3)Gal(b1-4)GlcNAc(b1-2)Man(a1-3)[Gal(b1-3)Gal(b1-4)GlcNAc(b1-2)Man(a1-6)]Man(b1-4)GlcNAc(b1-4)GlcNAc
# Procedure, shortened: as §1
# [12] = biological target: Gal(b1-3)GlcNAc(a1-6)Gal(b1-4)GlcNAc
# Procedure, shortened: as §1
# [13] = biological target: Gal(b1-3)GlcNAc(b1-3)Gal(b1-4)Glc
# Procedure, shortened: as §1
# [14] = biological target: Gal(b1-3)GlcNAc(b1-3)Gal(b1-4)[Fuc(a1-3)]GlcNAc(b1-6)[Gal(b1-3)GlcNAc(b1-3)]Gal(b1-4)Glc
# Procedure, shortened: as §1
# [15] = biological target: Gal(b1-3)[Fuc(a1-4)]GlcNAc(b1-2)Man(a1-3)[Gal(b1-3)[Fuc(a1-4)]GlcNAc(b1-2)Man(a1-6)]Man(b1-4)GlcNAc(b1-4)GlcNAc
# Procedure, shortened: as §1
# [16] = biological target: Gal(b1-3)[Fuc(a1-4)]GlcNAc(b1-3)Gal(b1-4)[Fuc(a1-3)]GlcNAc
# Procedure, shortened: as §1
# [17] = biological target: Gal(b1-3)[Fuc(a1-4)]GlcNAc(b1-3)Gal(b1-4)[Fuc(a1-3)]GlcNAc(b1-6)[Gal(b1-3)[Fuc(a1-4)]GlcNAc(b1-3)]Gal(b1-4)Glc
# Procedure, shortened: as §1
# [18] = biological target: Gal(b1-3)[Neu5Ac(a2-6)]GalNAc
# Procedure, shortened: as §1
# Gal(b1-4)Glc = biological target: Gal(b1-4)Glc
# Procedure, shortened: as §1
# [19] = biological target: Gal(b1-4)GlcNAc(b1-2)Man(a1-6)[GlcNAc(b1-2)Man(a1-3)]Man(b1-4)GlcNAc(b1-4)[Fuc(a1-6)]GlcNAc
# Procedure, shortened: as §1
# [20] = biological target: Gal(b1-4)GlcNAc(b1-2)Man(a1-6)[Man(a1-3)]Man(b1-4)GlcNAc(b1-4)[Fuc(a1-6)]GlcNAc
# Procedure, shortened: as §1
# [21] = biological target: Gal(b1-4)GlcNAc(b1-3)Gal(b1-4)GlcNAc(b1-2)Man(a1-3)[Gal(b1-4)GlcNAc(b1-3)Gal(b1-4)GlcNAc(b1-2)Man(a1-6)]Man(b1-4)GlcNAc(b1-4)[Fuc(a1-6)]GlcNAc
# Procedure, shortened: as §1
# [22] = biological target: Gal(b1-4)GlcNAc(b1-3)Gal(b1-4)GlcNAc(b1-3)Gal(b1-4)GlcNAc
# Procedure, shortened: as §1
# [23] = biological target: Gal(b1-4)GlcNAc(b1-3)Gal(b1-4)GlcNAc(b1-3)Gal(b1-4)GlcNAc(b1-3)Gal(b1-4)GlcNAc(b1-2)Man(a1-3)[Gal(b1-4)GlcNAc(b1-3)Gal(b1-4)GlcNAc(b1-3)Gal(b1-4)GlcNAc(b1-3)Gal(b1-4)GlcNAc(b1-2)Man(a1-6)]Man(b1-4)GlcNAc(b1-4)[Fuc(a1-6)]GlcNAc
# Procedure, shortened: as §1
# [24] = biological target: Gal(b1-4)GlcNAc(b1-3)Gal(b1-4)GlcNAc(b1-3)Gal(b1-4)GlcNAc(b1-3)Gal(b1-4)GlcNAc(b1-3)Gal(b1-4)GlcNAc(b1-2)[Gal(b1-4)GlcNAc(b1-3)Gal(b1-4)GlcNAc(b1-3)Gal(b1-4)GlcNAc(b1-3)Gal(b1-4)GlcNAc(b1-3)Gal(b1-4)GlcNAc(b1-6)]Man(a1-6)[Gal(b1-4)GlcNAc(b1-3)Gal(b1-4)GlcNAc(b1-3)Gal(b1-4)GlcNAc(b1-3)Gal(b1-4)GlcNAc(b1-3)Gal(b1-4)GlcNAc(b1-2)Man(a1-3)]Man(b1-4)GlcNAc(b1-4)[Fuc(a1-6)]GlcNAc
# Procedure, shortened: as §1
# [25] = biological target: Gal(b1-4)GlcNAc(b1-3)[Fuc(a1-3)GlcNAc(b1-6)]Gal(b1-4)Glc
# Procedure, shortened: as §1
# [26] = biological target: Gal(b1-4)GlcNAc(b1-3)[Fuc(a1-3)[Gal(b1-4)]GlcNAc(b1-6)]Gal(b1-4)Glc
# Procedure, shortened: as §1
# [27] = biological target: Gal(b1-4)GlcNAc(b1-6)[Gal(b1-3)]GalNAc
# Procedure, shortened: as §1
# [28] = biological target: Gal3S(b1-3)[Fuc(a1-4)]GlcNAc
# Procedure, shortened: as §1
binder,measurement,setting,value
B1,glycan array binding signal (z-score),[1],-0.32
same,glycan array binding signal (z-score),[2],-0.32
same,glycan array binding signal (z-score),[3],0.119
same,glycan array binding signal (z-score),[4],0.282
same,glycan array binding signal (z-score),[5],-0.016
same,glycan array binding signal (z-score),[6],2
same,glycan array binding signal (z-score),[7],0.189
same,glycan array binding signal (z-score),[8],0.56
same,glycan array binding signal (z-score),[9],2.38
same,glycan array binding signal (z-score),[10],-0.32
same,glycan array binding signal (z-score),Fuc(a1-4)GlcNAc,11.1
same,glycan array binding signal (z-score),[11],2.62
same,glycan array binding signal (z-score),[12],-0.327
same,glycan array binding signal (z-score),[13],-0.282
same,glycan array binding signal (z-score),[14],-0.154
same,glycan array binding signal (z-score),[15],1.69
same,glycan array binding signal (z-score),[16],-0.037
same,glycan array binding signal (z-score),[17],-0.32
same,glycan array binding signal (z-score),[18],-0.023
same,glycan array binding signal (z-score),Gal(b1-4)Glc,-0.243
same,glycan array binding signal (z-score),[19],-0.031
same,glycan array binding signal (z-score),[20],4.98
same,glycan array binding signal (z-score),[21],0.05
same,glycan array binding signal (z-score),[22],0.076
same,glycan array binding signal (z-score),[23],1.88
same,glycan array binding signal (z-score),[24],0.25
same,glycan array binding signal (z-score),[25],-0.199
same,glycan array binding signal (z-score),[26],-0.031
same,glycan array binding signal (z-score),[27],-0.196
same,glycan array binding signal (z-score),[28],0.015
